Assay [1] is described as follows: Her2 expression decrease, cell viability multiplex – SKBR3 breast tumor cells, AlphaScreen, ATP viability, primary screen (AID 461;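 active = Her2 level under about 52% in both replicate screens, with viability over 70% of control, limit read from the data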;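 as to Her2 level: lower value means less Her2 protein in the cells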;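 as to viability: percent of carrier control wells set as 100% viability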). The following applies: SKBR3 Her2 protein level, 18-24 h, measured here: SKBR3 viability, ATP luminescence, at 10 µM. Background: In Alpha technology, singlet oxygen from a donor bead excites a nearby acceptor bead.
Assay [2] addresses Receptor tyrosine-protein kinase erbB-2 (Homo sapiens) (UniProt P04626). The description is as above. The following applies: 18-24 h, at 10 µM, stronger effect = lower value.
Assay [3] is described as follows: reduced viability of SK-BR-3 breast cancer cells – cell-based, 24 h, human, pilot screen (AID 572;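 active = viability at or below 10% of carrier control in both of two separate runs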;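 also: compound exposure lasted between 18 and 24 h rather than exactly 24 h; 100% = carrier-treated control wells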). The note with it: SK-BR-3 viability, CellTiter-Glo luminescence, at 10 µM, stronger effect = lower value. In general terms: ATP-based viability assays read luminescence as a measure of living cells.
Assay [4] can be described thus: HUVEC growth inhibition – cell-based, human, primary screen (AID 575;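 active = viability at or below 30% in both replicate assays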;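 also: 100% = median of untreated cell wells with 0.1% DMSO on each plate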). The following applies: HUVEC proliferation, CellTiter-Glo luminescence, 72 h; at 10 µM; stronger effect = lower value.
Assay [5] is described as follows: H69AR cell proliferation blockers – human, duplicate replicates, primary screen (AID 580;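 active = viability at or under a set limit in both replicates, limit being median viability minus 3 SD, cut at about 48% in these data, passing the limit was not always enough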;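 also: 100% = mean luminescence of untreated wells and 0% = no signal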). The note with it: H69AR lung tumor cells viability, ATP luminescence, 72 h; at 10 µM; stronger effect = lower value.
The nature of assay [6]: MRP1 drug-resistance reversers in H69AR cells – cell-based, doxorubicin co-treatment, pilot screen (AID 601;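 active = viability loss from added drug above about 55%, and viability with drug at most 40%, in both replicates, limit read from the data, passing the limit was not always enough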). The following applies: CellTiter-Glo, 72 h, at 10 µM; for differential viability (reversal): stronger effect = higher value.
The nature of assay [7]: yeast transport mutant growth inhibition pilot in 384-well plates, post-Golgi transport modulator project (AID 636; in the data active = inhibition above about 31%). The following applies: absorbance 615 nm, about 18 h, stronger effect = higher value.
The nature of assay [8]: growth suppression of yeast trafficking mutant, preliminary HTS, modulators of trafficking downstream of Golgi apparatus project, 1536-format plate, OD 615 nm (AID 637; in the data active = inhibition above about 30%). The note with it: yeast transport mutant growth, absorbance 615 nm, 18 h; stronger effect = higher value.
The nature of assay [9]: S. cerevisiae growth inhibition in permissive medium (OD615), pilot counter-assay for S. cerevisiae lifespan shortening project, permissive growth control (AID 705;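 active = growth inhibition above 25% in both replicates, a cutoff set 3 SD above the mean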). The note with it: OD615, 24 h, at 10 µM, stronger effect = higher value.
The nature of assay [10]: S. cerevisiae growth inhibition in restrictive medium, OD615, pilot screen, restrictive growth control, yeast lifespan reduction project (AID 706;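 active = growth inhibition above a set limit, 3 SD over mean compound inhibition, in both replicates, cut at about 43% in these data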;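 also: modified DeaD lifespan yeast strain shifted to restrictive glucose medium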). The note with it: OD615, 48 h, at 10 µM, stronger effect = higher value.
The nature of assay [11]: doxorubicin toxicity protection in MRP-1 cells – H69AR cells, CellTiter-Glo, duplicate, MRP-1 activator project, pilot screen (AID 807;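 active = viability increase at or above a cutoff of the median across tested compounds plus 3 SD, cut at about 8.5% in these data, passing the limit was not always enough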;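 also: compound pretreatment 18-22 h then 72 h combined with doxorubicin; 0% = doxorubicin alone and 100% = vehicle without doxorubicin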). The following applies: H69AR viability with doxorubicin, CellTiter-Glo luminescence; at 10 µM; stronger effect = higher value.
The nature of assay [12]: viability of HCT116 without oncogenic beta-catenin – human colon tumor cells, pilot screen (AID 823;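 active = cell viability at or below a set limit in both duplicate runs, the limit being the all-compound median minus 4 SD, cut at about 23% in these data, passing the limit was not always enough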;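 also: 0% = wells killed by 20 µM Hyamine and 100% = untreated DMSO cell wells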). The note with it: HCT116 beta-catenin knockout viability, CellTiter-Glo, 60 h; at 10 µM; stronger effect = lower value.
Assay [13] in a line: viability of PTEN-null HCT116 cells – cell-based, HCT116 clonal line, CellTiter-Glo, pilot screen (AID 824;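 active = viability at or below 27.92% in each of two runs, the all-compound median minus 4 SD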;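 also: 0% = 20 µM Hyamine control and 100% = vehicle cell control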). The note with it: HCT116 PTEN-deleted viability, 60 h, at 10 µM, stronger effect = lower value.
The nature of assay [14]: RAM pathway blockade in budding yeast – dse1pr::URA3 reporter, 5-FOA selection, pilot screen (AID 869).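 Also: 0% = DMSO wells with no growth and 100% = 10 µM 1-NA-PP1 with full growth; RAM network block rescues cells from 5-FOA so hits raise OD615 growth.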 The note with it: S. cerevisiae dse1pr::URA3 5-FOA growth, OD615, 2 d; at 10 µM; stronger effect = higher value; strain carries analog-sensitive mutant Cbk1 kinase.
Assay [15] in a line: RAM signaling pathway blockade in yeast – S. cerevisiae, Pdr1DBD-CYC8 efflux-inhibited sensitized strain, primary screen (AID 1298;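 active = RAM network inhibition above 8.4% in each of two replicates, 3 SD over the compound average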;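 also: 0% = DMSO untreated cells without growth and 100% = 10 µM 1-NA-PP1 full growth; higher means more yeast growth rescued from 5-FOA killing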). The following applies: S. cerevisiae cbk1-as DSE1-URA3 strain, 5-FOA growth OD615, 2 d; at 50 µM; stronger effect = higher value.
Where [16] appears, read: H69AR cells + 2 uM doxorubicin, measured here: viability with 2 uM doxorubicin, stronger effect = lower value.
[17] abbreviates: H69AR cells, compound alone cytotoxicity.

The text below walks through data of PubChem BioAssay.

Results filed as inconclusive are left out. Activity calls are given as the source filed them.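 The calls were made as follows, unless noted: active = inhibition over a set limit, the all-compound mean plus 3 SD, in both replicate runs; inconclusive = over that limit in just one replicate run; inactive = at or under that limit in both runs.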

For orientation: viability means a read-out of living cells in per cent, often relative to untreated cells. As a reminder, the inhibition is the drop in the measured response relative to a control, in per cent.

Sequence of Receptor tyrosine-protein kinase erbB-2 (Homo sapiens) (P04626 whole entry, looked up): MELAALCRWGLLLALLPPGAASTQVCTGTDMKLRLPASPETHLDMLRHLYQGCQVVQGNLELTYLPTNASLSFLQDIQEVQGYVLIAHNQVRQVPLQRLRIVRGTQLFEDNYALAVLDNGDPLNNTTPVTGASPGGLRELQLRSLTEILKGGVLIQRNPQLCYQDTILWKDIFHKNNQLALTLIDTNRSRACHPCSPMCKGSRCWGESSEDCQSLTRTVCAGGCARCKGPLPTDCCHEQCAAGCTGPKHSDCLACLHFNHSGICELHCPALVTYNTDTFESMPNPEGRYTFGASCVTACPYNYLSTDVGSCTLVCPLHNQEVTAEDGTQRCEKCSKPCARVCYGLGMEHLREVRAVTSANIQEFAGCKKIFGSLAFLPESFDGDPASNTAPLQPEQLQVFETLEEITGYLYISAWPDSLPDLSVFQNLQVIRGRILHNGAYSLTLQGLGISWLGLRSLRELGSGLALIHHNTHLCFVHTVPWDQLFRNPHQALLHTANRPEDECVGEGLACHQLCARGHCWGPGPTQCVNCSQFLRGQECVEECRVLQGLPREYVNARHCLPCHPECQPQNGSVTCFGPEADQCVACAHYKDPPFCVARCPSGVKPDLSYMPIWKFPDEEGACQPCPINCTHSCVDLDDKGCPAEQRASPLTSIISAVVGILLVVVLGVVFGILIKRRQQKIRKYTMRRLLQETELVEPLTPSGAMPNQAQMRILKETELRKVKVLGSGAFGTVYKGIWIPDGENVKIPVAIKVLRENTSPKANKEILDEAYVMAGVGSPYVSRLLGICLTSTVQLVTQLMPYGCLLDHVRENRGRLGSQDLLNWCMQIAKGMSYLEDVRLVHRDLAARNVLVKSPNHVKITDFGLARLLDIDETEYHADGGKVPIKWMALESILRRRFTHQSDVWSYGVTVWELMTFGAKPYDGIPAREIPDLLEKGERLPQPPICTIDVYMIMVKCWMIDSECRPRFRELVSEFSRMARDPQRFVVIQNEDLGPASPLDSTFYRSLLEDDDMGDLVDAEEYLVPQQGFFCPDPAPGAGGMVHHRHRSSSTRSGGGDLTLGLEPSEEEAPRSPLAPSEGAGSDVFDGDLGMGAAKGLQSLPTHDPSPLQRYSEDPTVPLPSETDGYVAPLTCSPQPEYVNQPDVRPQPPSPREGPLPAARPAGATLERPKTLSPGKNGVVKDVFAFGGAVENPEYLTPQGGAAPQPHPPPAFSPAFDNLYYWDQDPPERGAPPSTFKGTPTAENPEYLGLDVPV

For the molecule `CC1=C(C(=O)Nc2cccnc2)C(c2ccc(C(C)C)cc2)n2ncnc2N1` (stereo not drawn), the viability in [1] was 89.5%; in assay [3], 89.5% (inactive); in assay [4], 103% (inactive); in assay [5], 97.8% (inactive); in assay [6] (setting [16]), 71.1%; in assay [6] (setting [17]), 97.8%. Also, the viability was 96.6% (inactive) in [12] and 102% (inactive) in assay [13]. For the same molecule, in assay [2], the Her2 level is 105% (inactive). Moreover, in [6] (H69AR cells + 2 uM doxorubicin), the differential viability (reversal) is 26.7% (inactive). Also, the values for the inhibition in assay [7], in assay [8] and in assay [14] were -2.13% (inactive), -2.83% (inactive) and 0.44% (inactive), respectively. For the same molecule, the growth inhibition in [9] is -9.26% (inactive); in [10] it was -12.1% (inactive). Besides, the viability increase in assay [11] is -3.03% (inactive). Besides, in assay [15], the RAM network inhibition is 1.4% (inactive).

As for `Cc1cc2ncc(-c3ccc(Cl)cc3)c(N)n2n1`, the viability in assay [1] was 83%; in assay [3], 83% (inactive); in [4] it was 69.6% (inactive); in assay [5] it was 82.7% (inactive); in assay [6] (setting [16]), 83.1%; in [6] (setting [17]), 82.7%. Moreover, the viability in assay [12] was 88% (inactive); in assay [13] it was 85.4% (inactive). For the same molecule, the Her2 level in assay [2] was 114% (inactive). Moreover, the differential viability (reversal) in assay [6] (H69AR cells + 2 uM doxorubicin) is -0.45% (inactive). In addition, the inhibition in assay [7] is -4.93% (inactive); in assay [8], -0.5% (inactive); in [14] it was 1.27% (inactive). Further, the growth inhibition was -12.6% (inactive) in assay [9] and -0.665% (inactive) in assay [10]. Moreover, the viability increase in assay [11] is -4.85% (inactive). Further, the RAM network inhibition in assay [15] is 1.2% (inactive).

On to `Cc1nn(C(=O)c2ccc3c(c2)OCO3)c(N)c1-c1ccccc1`, for which the viability in assay [1] was 102%; in [3], 102% (inactive); in [4] it was 98.3% (inactive); in [5], 94.2% (inactive); in [6] (setting [16]) it was 84.5%; in assay [6] (setting [17]), 94.2%. Also, the figures for the viability in assay [12] and in [13] were 99.2% (inactive) and 98.2% (inactive), respectively. In addition, the Her2 level in [2] is 95% (inactive). For the same molecule, the differential viability (reversal) in assay [6] (H69AR cells + 2 uM doxorubicin) is 9.75% (inactive). The inhibition was -1.47% (inactive) in [7], 2.13% (inactive) in assay [8] and 0.585% (inactive) in assay [14]. The growth inhibition in [9] was 3.15% (inactive); in assay [10] it was 5.03% (inactive). Also, the viability increase in assay [11] was -2.76% (inactive). For the same molecule, the RAM network inhibition in [15] was 1.02% (inactive).

Turning to `CC1(C)CC(=O)C2=C(C1)NC(=O)CC2c1ccc(N(CCC#N)CCC#N)cc1` (stereo not drawn), the viability in assay [1] was 101%; in assay [3], 101% (inactive); in assay [4], 101% (inactive); in [5], 110% (inactive); in [6] (setting [16]) it was 86.6%; in [6] (setting [17]) it was 110%. Also, the figures for the viability in assay [12] and in assay [13] were 91.5% (inactive) and 100% (inactive), respectively. In addition, in assay [2], the Her2 level was 120% (inactive). The differential viability (reversal) in assay [6] (H69AR cells + 2 uM doxorubicin) was 23.6% (inactive). Also, the figures for the inhibition in assay [7], in [8] and in [14] were -5.68% (inactive), -1.8% (inactive) and 1.41% (inactive), respectively. For the same molecule, the values for the growth inhibition in assay [9] and in assay [10] were -9.4% (inactive) and -8.29% (inactive), respectively. Besides, in assay [11], the viability increase was 0.18% (inactive). In addition, the RAM network inhibition in assay [15] was 1.8% (inactive).

With `COc1cccc(NC(=O)c2ccco2)c1`, the viability was 99% in assay [1]; 99% (inactive) in assay [3]; 94.5% (inactive) in assay [4]; 94.9% (inactive) in [5]; 87.2% in [6] (setting [16]); 94.9% in assay [6] (setting [17]). Moreover, the values for the viability in assay [12] and in assay [13] were 107% (inactive) and 98.7% (inactive), respectively. The Her2 level in assay [2] was 116% (inactive). In addition, in [6] (H69AR cells + 2 uM doxorubicin), the differential viability (reversal) is 7.72% (inactive). In addition, the inhibition was -3.38% (inactive) in assay [7], -4.33% (inactive) in assay [8] and 0.235% (inactive) in [14]. Moreover, the growth inhibition was -0.175% (inactive) in assay [9] and 6.41% (inactive) in assay [10]. Further, in assay [11], the viability increase was -4.31% (inactive). In assay [15], the RAM network inhibition was -0.82% (inactive).

Consider `CCSc1nc2c(c(=O)[nH]1)C(c1cccnc1)C(C(=O)OC(C)C)=C(C)N2` (stereo not drawn), for which the viability in assay [1] was 95.5%; in assay [3], 95.5% (inactive); in assay [4] it was 90.9% (inactive); in [5], 97.4% (inactive); in [6] (setting [16]), 81.8%; in assay [6] (setting [17]), 97.4%. The viability is 92.3% (inactive) in assay [12] and 92.5% (inactive) in assay [13]. Moreover, the Her2 level in assay [2] is 83.5% (inactive). The differential viability (reversal) in assay [6] (H69AR cells + 2 uM doxorubicin) was 15.6% (inactive). For the same molecule, the inhibition in [7] is -4.19% (inactive); in [8], -0.33% (inactive); in [14], 0.98% (inactive). Also, the results for the growth inhibition in [9] and in assay [10] were -18.5% (inactive) and -8.67% (inactive), respectively. In addition, the viability increase in [11] was -3.07% (inactive). Besides, the RAM network inhibition in [15] was 0.72% (inactive).

`CCC(CC)C(=O)NCCc1cc2ccc(C)cc2[nH]c1=O`: the viability in assay [1] was 99%; in [3], 99% (inactive); in assay [4] it was 85.2% (inactive); in assay [5], 87.6% (inactive); in assay [6] (setting [16]), 92.9%; in assay [6] (setting [17]), 87.6%. Besides, the viability in assay [12] is 102% (inactive); in [13] it was 97.4% (inactive). In addition, in assay [2], the Her2 level was 95% (inactive). For the same molecule, the differential viability (reversal) in [6] (H69AR cells + 2 uM doxorubicin) is -5.36% (inactive). The inhibition in [7] was -4.8% (inactive); in assay [8], 4.67% (inactive); in assay [14] it was 0.02% (inactive). Besides, the growth inhibition in assay [9] was 1.09% (inactive); in [10], 0.345% (inactive). Besides, the viability increase in assay [11] is -2.76% (inactive). Also, the RAM network inhibition in [15] was 4.75% (inactive).

`O=C(CC1Oc2ccccc2NC1=O)NCCCN1CCOCC1` (stereo not drawn): the viability is 106% in assay [1]; 106% (inactive) in assay [3]; 85.5% (inactive) in assay [4]; 93.5% (inactive) in assay [5]; 96.9% in [6] (setting [16]); 93.5% in assay [6] (setting [17]). For the same molecule, the viability was 108% (inactive) in [12] and 96.8% (inactive) in assay [13]. In addition, in assay [2], the Her2 level was 100% (inactive). The differential viability (reversal) in [6] (H69AR cells + 2 uM doxorubicin) is -3.48% (inactive). Besides, the inhibition in [7] was -5.07% (inactive); in assay [8], 2.67% (inactive); in assay [14], 1.94% (inactive). Also, the growth inhibition in assay [9] is 2.08% (inactive); in [10], -1.36% (inactive). In assay [11], the viability increase was -2.31% (inactive). For the same molecule, the RAM network inhibition in assay [15] was 0.57% (inactive).

Turning to `CCOc1ccc(NC(=O)CCN2CCN(c3ccccc3)CC2)cc1`, the viability in [1] was 94.5%; in assay [3], 94.5% (inactive); in assay [4] it was 95.3% (inactive); in assay [5], 82.5% (inactive); in assay [6] (setting [16]), 78.5%; in assay [6] (setting [17]), 82.5%. The viability in assay [12] was 90.4% (inactive); in [13], 80.4% (inactive). Besides, in assay [2], the Her2 level was 104% (inactive). Moreover, the differential viability (reversal) in assay [6] (H69AR cells + 2 uM doxorubicin) is 4% (inactive). In addition, the values for the inhibition in [7], in [8] and in assay [14] were -0.9% (inactive), 3.17% (inactive) and 0.545% (inactive), respectively. The results for the growth inhibition in assay [9] and in assay [10] were 4.18% (inactive) and -17.7% (inactive), respectively. In addition, in assay [11], the viability increase was -3.89% (inactive). Further, the RAM network inhibition in [15] is 3.81% (inactive).
